Measured values reported in PubChem BioAssay AID434927 (Sanford-Burnham Center for Chemical Genomics, 2010).
Activity calls are given as the source filed them.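 How the source made its calls: active means inhibition above about 23% in any of six single-dose repeats (limit read from the data); inactive means the rest.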

Each molecule was assayed against Intestinal-type alkaline phosphatase (Homo sapiens) (UniProt P09923) (assay: suppression of intestinal alkaline phosphatase activity – biochemical, luminescence, single concentration, uHTS hits, confirmation (AID 434927;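 further: plate controls were DMSO wells with enzyme for no effect and wells lacking enzyme for full effect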)). Settings: purified human IAP, CDP-Star luminescence, 30 min; at 8.3 µM; active compounds read high.
Chain of Intestinal-type alkaline phosphatase (Homo sapiens) (P09923 whole entry, looked up): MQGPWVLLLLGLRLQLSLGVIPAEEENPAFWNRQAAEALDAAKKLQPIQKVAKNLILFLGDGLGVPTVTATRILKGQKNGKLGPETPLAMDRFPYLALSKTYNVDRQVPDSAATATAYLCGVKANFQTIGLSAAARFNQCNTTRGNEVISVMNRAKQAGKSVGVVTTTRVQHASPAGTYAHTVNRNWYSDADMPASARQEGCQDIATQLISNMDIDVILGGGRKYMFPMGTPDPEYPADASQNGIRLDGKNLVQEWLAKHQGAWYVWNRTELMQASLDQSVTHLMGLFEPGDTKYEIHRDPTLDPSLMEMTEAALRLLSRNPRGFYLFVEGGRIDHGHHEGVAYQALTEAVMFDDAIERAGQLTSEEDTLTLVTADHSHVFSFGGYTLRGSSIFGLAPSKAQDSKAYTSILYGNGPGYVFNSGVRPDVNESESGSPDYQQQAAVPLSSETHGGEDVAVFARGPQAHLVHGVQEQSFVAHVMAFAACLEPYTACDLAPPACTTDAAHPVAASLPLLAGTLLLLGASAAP

inhibition, active:
Cc1cc2nc(C3CCN(Cc4nnnn4Cc4cccs4)CC3)[nH]c2cc1C 79.3%, COc1ccc(C=C2C(=O)c3ccccc3C2=O)cc1O 56.2%, CCn1cnc2sc(C(=O)O)c(C)c2c1=O 64%, Cc1cccc(NS(=O)(=O)c2cccc(C(=O)NNC(=O)c3ccccc3O)c2)c1 29.2%, CCOC(=O)c1c(C)[nH]c(C(=O)N/N=C/c2cc([N+](=O)[O-])ccc2O)c1C 29.6%, CN(CC(=O)Nc1ccccc1F)CC(=O)Nc1ccc(F)c(F)c1F 51.6%, CCCn1c(/C=C/c2ccccc2)nc2ccccc21 36.8%, N#Cc1c(-c2ccccc2)nc(N2CCOCC2)[nH]c1=O 27.5%, CC(=O)CCc1ccc(Oc2nc(-c3cccnc3)nc3ccccc23)cc1 42%, Cc1cc(C(=O)NC2CC(C)(C)Cc3c2cnn3-c2ccccc2)n[nH]1 (stereo not drawn) 62.1%, O=C(O)c1ccccc1C(=O)Nc1cc(-c2ccccc2)[nH]n1 61.7%, COc1cc(/C=C/C(=O)OCC(=O)NC(=O)NC2CCCCC2)ccc1OC(F)F 78.7%, CC(C)Oc1ccc(CCC(=O)NNC(=S)NCc2ccccc2)cc1 46.5%, COc1ccccc1CCNC(=O)C1CCN(c2nnc(C)c3c(C)n(-c4ccc(C)cc4)nc23)CC1 30.8%, Cc1[nH]n(-c2nc(-c3ccccc3)cc(=O)[nH]2)c(=O)c1CCO 47.5%, CCC(C)(C)C1CCc2[nH]nc(C(=O)N/N=C(\C)c3ccco3)c2C1 (stereo not drawn) 62.7%, CC(C)(C)NC(=O)C(=O)NNC(=O)COc1ccccc1 39%

inhibition, inactive:
CCOc1ccc(NC(=O)CSc2nncn2C)cc1 -83.5%, CCC1CCCCN1C1Sc2ccc(C(=O)OC)cc2NC1=O (stereo not drawn) -69.1%, O=C(/C=C/c1ccc(O)cc1)c1ccc(NC2=C(N3CCCCC3)C(=O)c3ccccc3C2=O)cc1 -0.00319%, O=C(CSc1ncn[nH]1)NCCc1ccccc1 -113%, O=C(CCN1CCN(Cc2ccccc2)CC1)NNC(=O)Nc1cccc(C(F)(F)F)c1 -0.057%, C=CCN1C(=O)C2(NNc3ccccc3O2)c2ccccc21 (stereo not drawn) -92.8%, CC1=NN(c2nc3ccccc3[nH]2)C(=O)/C1=C/N(C)C -57%, CN(Cc1ccccc1)C(=O)Nc1ccc(Cl)cc1 -58.7%, Cc1cc(C)cc(CC(Cc2nc3ccccc3[nH]2)c2nc3ccccc3[nH]2)c1 (stereo not drawn) -323%, O=S(=O)(c1ccccc1)N1CCCC1c1cccs1 (stereo not drawn) -172%, CC(C)Oc1ccc(C(=O)Nc2ncn[nH]2)cc1 -64.7%, CN(C)c1ccc2nc3c(=O)[nH]c(=O)nc-3n(CC(O)C(O)C(O)CO)c2c1 (stereo not drawn) -87.3%, COc1ccc(CN2CCC(n3nccc3NC(=O)CCCc3ccccc3)CC2)cc1C -127%, Cc1cc(NC(=O)c2ccc(N3C(=O)C4C5C=CC(C5)C4C3=O)cc2)no1 (stereo not drawn) -161%, Cc1nc(S/C(=C/c2ccc(-c3ccc(Cl)cc3)o2)C(=O)O)n[nH]1 -88.7%, Cc1cccc(SCc2noc(C(=O)NCC3CCCO3)c2C(=O)O)c1 (stereo not drawn) -213%
